From PubChem BioAssay (Tox21)
Unmarked numbers belong to inactive results. Activity calls are given as the source filed them. Calls follow the shape of the dose curve; as a rule, active = well fitted inhibition curve with a large enough effect in the repeat runs (not every such curve was filed as active); inconclusive = weak or mixed curves; inactive = flat fitted curve, though single readings scatter.
% is scaled to controls: 0 for no effect and ±100 for the full control effect.

These compounds were tested against Thyrotropin-releasing hormone receptor (Homo sapiens) (UniProt P34981) (assay: qHTS assay to identify small molecule antagonists of the thyrotropin-releasing hormone receptor (TRHR) signaling pathway (AID 1346877)). Conditions: TRHR-HEK293, TRH-induced calcium fluorescence, antagonist mode; series mostly up to 51.3 µM.
Sequence of Thyrotropin-releasing hormone receptor (Homo sapiens) (P34981 whole entry, looked up): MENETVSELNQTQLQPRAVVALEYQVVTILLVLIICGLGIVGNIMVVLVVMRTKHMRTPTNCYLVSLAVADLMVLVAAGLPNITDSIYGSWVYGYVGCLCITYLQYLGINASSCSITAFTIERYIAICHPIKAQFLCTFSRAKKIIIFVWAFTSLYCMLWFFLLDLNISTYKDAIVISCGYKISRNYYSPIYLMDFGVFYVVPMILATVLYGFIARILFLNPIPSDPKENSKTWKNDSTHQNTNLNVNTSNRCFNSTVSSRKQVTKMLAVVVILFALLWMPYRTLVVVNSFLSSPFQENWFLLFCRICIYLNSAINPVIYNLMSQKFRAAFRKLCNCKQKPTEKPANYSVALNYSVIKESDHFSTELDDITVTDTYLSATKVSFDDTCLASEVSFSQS
Source text: National Center for Advancing Translational Sciences [NCATS]
NIH Chemical Genomics Center [NCGC]
U.S. Environmental Protection Agency [EPA]
National Institutes of Environmental Health Sciences [NIEHS]
National Toxicology Program [NTP]
U.S. Food and Drug Administration [FDA]
Thyrotropin-releasing hormone (TRH) receptor (TRHR) is a G-protein-coupled receptor which binds the tripeptide thyrotropin releasing hormone. TRHR is found in the brain and, when bound by TRH, acts (through phospholipase C) to increase intracellular inositol trisphosphate. It plays a crucial role in the anterior pituitary where it controls the synthesis and secretion of thyroid stimulating hormone and prolactin. The TRHR-Hek293 assay is a cell-based assay, and it has the potential to screen G protein-coupled receptors. A compound/drug can either activate (agonist) or suppress (antagonist) GPCRs that can be monitored by levels of intracellular calcium. In this assay, the Tox21 10K compound library was screened to identify potential TRHR antagonists.
Tox21 Assay Protocol Summary:
The TRHR-Hek293 cells were dispensed at 1500cells/4uL/well in 1536-well black-clear bottom plates using a Multidrop dispenser. After the assay plates were incubated at a 37 C/5% CO2 incubator for 18 hours, 4 uL of Dye-Loading Solution was added to each well. The plates were incubated at 37 C for 2 hours. For agonist mode, 23 nL of compounds dissolved in DMSO, positive controls or DMSO only was transferred to the assay plate by a pin tool. The fluorescence intensity in the plates was measured using FDSS 7000EX kinetic plate reader for 3 min at 1 sec intervals. For antagonist mode, 23 nL of compounds dissolved in DMSO, positive controls or DMSO only was transferred to the assay plate by a pin tool. After 5 min incubation at room temperature, 1 uL of TRH was added on the top of the cell/compound mixtures to achieve a final agonist concentration of 1 nM. The fluorescence intensity in the plates was measured using FDSS 7000EX kinetic plate reader for 3 min at 1 sec intervals. Each test compound was measured at 15 concentrations and in triplicates.
For `Cc1ccc2ccccc2n1`, the outcome was “inactive”. With `CC1(C)C(=O)C(C)(C)C1=O` the outcome was “inactive”. For `CNCCc1ccccn1`, the outcome was “inactive”. For `CCc1ccc(CC)cc1`, the outcome was “inactive”. With `CCCCC(O)/C=C(C)/C=C/C=C/C(=O)N1CCCC1=O` (stereo not given) the outcome was “inactive”. `CCCCS` was tested, and the outcome was “inactive”. `CC(O)C(CO)C(C)O` (stereo not given) was tested, and the outcome was “inactive”. In the case of `CC(C)(C)OC(=O)c1ccccc1C(=O)O`, the outcome is reported as “inactive”. With `CCCCN(CCCC)CCCCCCN(CCCC)CCCC` the outcome was “inactive”. `CCN1CCN(C(=O)N[C@@H](C(=O)N[C@@H]2C(=O)N3C(C(=O)O)=C(CSc4nnnn4C)CS[C@H]23)c2ccc(O)cc2)C(=O)C1=O` was tested, and the outcome was “inactive”. For `CN(C)CCCN(C)C`, the activity, negative = inhibition was -3.47% [at 4.65 µM]. With `CCC(=O)OCCOc1ccccc1` the outcome was “inactive”. In the case of `CC/C=C\CCOC(=O)c1ccccc1`, the outcome is reported as “inactive”. With `CCCCCCCOC(C)=O` the outcome was “inactive”. With `Cc1ccc(OC(=O)CC(C)C)cc1` the outcome was “inactive”. For `CC(C)c1cc(C(C)C)cc(C(C)C)c1`, the outcome was “inactive”. `CC(=O)SC[C@@H](C)C(=O)N1CCC[C@H]1C(=O)N[C@@H](Cc1ccccc1)C(=O)O` was tested, and the outcome was “inactive”. For `C=CC(=O)OCC[N+](C)(C)C`, the outcome was “inactive”. In the case of `CC(C)(C)C(=O)CCc1ccc(Cl)cc1`, the outcome is reported as “inactive”. In the case of `Cc1ccc(Br)cc1`, the outcome is reported as “inactive”. For `C=C(C)C(=O)OCCOC1CC2CC1C1C=CCC21` (stereo not given), the outcome was “inactive”. With `CC(C)(C)NCC(O)COc1cccc2c1CCC(=O)N2` (stereo not given) the outcome was “inactive”. In the case of `O=C(O)CCC(=O)Nc1ccc(S(=O)(=O)Nc2nccs2)cc1`, the outcome is reported as “inactive”. `CC(C)OC(=O)C(C(=O)OC(C)C)=C1SC=CS1` was tested, and the outcome was “inactive”. In the case of `CC(C)(C)c1ccc(N)cc1`, the outcome is reported as “inactive”. In the case of `O=c1[nH]c(=O)c2cn[nH]c2[nH]1`, the outcome is reported as “inactive”. In the case of `CC(C)=CCC/C(C)=C\C#N`, the outcome is reported as “inactive”. For `CC(C)(C)C(=O)CC(=O)C(C)(C)C`, the outcome was “inactive”. For `CCCOc1ccc(C(=O)OCCN(CC)CC)cc1N`, the outcome was “inactive”. For `CCOC(=O)COc1ccc2c(C)c(CCN(CC)CC)c(=O)oc2c1Cl`, the outcome was “inactive”. `O=S(=O)(O)CC(O)CCl` (stereo not given) was tested, and the outcome was “inactive”. `C[C@@H]1NC(=O)[C@@H](N)CNC(=O)[C@H](C2CCNC(N)=N2)NC(=O)/C(=C/NC(N)=O)NC(=O)[C@H](CNC(=O)C[C@@H](N)CCCN)NC1=O` (stereo not given in full) gave an activity, negative = inhibition of -1.68% [at 0.194 µM]. `COC(C)(C)CC(C)=O` was tested, and the outcome was “inactive”. For `COC(=O)N/N=C/c1c[n+]([O-])c2ccccc2[n+]1[O-]`, the outcome was “inactive”. For `CC1=C(O)C(=O)CO1`, the outcome was “inactive”. With `C/C(Cl)=C/CCl` the outcome was “inactive”. In the case of `CC(C)(O)CCCC1=CCC(C=O)CC1` (stereo not given), the outcome is reported as “inactive”. In the case of `CCCCCCCCCCCBr`, the outcome is reported as “inactive”. `Cc1ccccc1C#N` was tested, and the outcome was “inactive”. `CC(C)(Sc1cc(C(C)(C)C)c(O)c(C(C)(C)C)c1)Sc1cc(C(C)(C)C)c(O)c(C(C)(C)C)c1` was tested, and the outcome was “inactive”.
